Experimental findings from ChEMBL document CHEMBL3988442, “University of Dundee, Small-Polar-MMV Screening Library” (2021) are described below.

In all, about 53,000 compounds went through this assay and about 900 (1.7%) showed an effect of 50% or more. Only a selection was taken, and strong results are over-represented in it overall.

The test has as its system Mycobacterium tuberculosis. The test can be described thus: Cornell - Phenotypic assay to identify agents that inhibit growth of Mycobacterium tuberculosis. It counts as functional. More on the design: scale not given: direction of the effect not stated beside the values. Conditions: 10 mM as filed; unlikely as a test dose.
With `NCCc1nc(N(Cc2nccs2)C2CC2)c2ccccc2n1`, the “Percent Effect” value was -24.34%.
For `Cc1ncccc1CNCC1CCN(CC(C)O)CC1` (stereo unspecified), the “Percent Effect” value is -13.7%.
With `CC(NC(=O)c1cc(-c2cccc(Cl)c2)no1)C(=O)N1CCCC1` (stereo unspecified), the “Percent Effect” value stood at 1.351%.
Regarding `CCN(CC)CCCNCc1cc2cc(C)ccc2[nH]c1=O`, the “Percent Effect” value was 4.422%.
Turning to `CC(=O)N1CCC(c2ncc(C(=O)Nc3ccccc3)c(C)n2)CC1`, the “Percent Effect” value was 16.5%.
Take `CC(=O)OC1CN(c2nc3c(C(F)(F)F)cccc3s2)C1`: the “Percent Effect” value was 5.311%.
On to `CCCn1nnnc1COc1ccc(C(=O)OC)cc1`, for which the “Percent Effect” value is given as 2.105%.
With `COCCCN(C)c1nc(-c2ccncc2)nc2c1CCN(C(C)=O)C2`, the “Percent Effect” value is on record as -26.88%.
For the molecule `CC(O)CN1CC(C)(C)CN(C(=O)CCc2ccccc2)CC1=O` (stereo unspecified), the “Percent Effect” value came out at 4.925%.
With `CCSc1cc(C(=O)NCCc2nnc(-c3ccco3)[nH]2)ccn1` the figure was -11.72%; with `Cc1cc(O)cc(=O)n1CCCC(=O)Nc1n[nH]c2cc(Br)ccc12`, 104.6%; with `CN(C)c1ncccc1CNC(=O)CCNc1ncccn1`, 29.98%.
For `Cc1cncc(C2CCN(Cc3ccsc3)CC2)n1`, the “Percent Effect” value is 41.74%.
`CC(=O)N1CCCC1c1ccc(Br)cn1` (stereo unspecified): the “Percent Effect” value is on record as -5.926%.
As to `CC(C)(O)C1CCN(C(=O)Nc2nc(-c3ccccc3)ns2)CC1`, the “Percent Effect” value is given as 105.1%.
For `COCc1nc2cc(NCc3scnc3C)ccc2o1` the value was 107%; for `Cc1nccn1CCCn1cncc1-c1ccc2c(c1)CC(C)N2C.Cl` (stereo unspecified), 20.63%; for `CC(C#N)CN(C)C(=O)CCNC(=O)OC(C)(C)C` (stereo unspecified), 19.92%.
For `c1cnc2[nH]c(C3CCCC3)c(CN3CCCCC3)c2c1` the value was 34.75%; for `CCNC(=O)c1cc2n(n1)CCCO2`, -8.867%.
Regarding `CC(C)C(NC(=O)c1cnc(N2CCOCC2)nc1)c1cccs1` (stereo unspecified), the “Percent Effect” value was determined as 69.04%.
For `COc1ccc(OC)c(C2CCN(C3CCOCC3)C2)c1` (stereo unspecified) the value was -54.14%; for `CN1CC2(CCCN(CCOCc3ccccc3)C2)OC1=O` (stereo unspecified), 17.75%.
As to `CC(=O)N1CCC(c2n[nH]cc2-c2ccnc(N)c2)C1` (stereo unspecified), the “Percent Effect” value is given as -32.92%.
Consider `Br.COc1ccc(C(=O)CN(C2=NCCCCC2)c2ccccc2)cc1`, for which the “Percent Effect” value is on record as 15.77%.
In the case of `N#Cc1ccc(C(=O)N2CCC3(CC2)CC3)cc1`, the “Percent Effect” value turned out to be -6.813%.
As to `CC(C)c1noc(C[S+]([O-])CC(=O)Nc2cc(F)ccc2F)n1` (stereo unspecified), the “Percent Effect” value was 57.68%.
For the molecule `Cc1ccsc1CN(Cc1ccccn1)CC(C)C`, the “Percent Effect” value is on record as -11.16%.
For the molecule `Cc1nc(N2CCCC2)nc2c1CCN(Cc1ccco1)CC2.O=C(O)C(F)(F)F`, the “Percent Effect” value is recorded as 96.95%.
Turning to `COCCS(=O)(=O)c1ncc(CN(C)CC(C)C)n1Cc1ccccc1`, the “Percent Effect” value is on record as -3.776%.
On to `CCOC(=O)CC(c1ccc(OC)c(OC)c1)c1c(O)n[nH]c1C` (stereo unspecified), for which the “Percent Effect” value was 17.75%.
`CO[C@@H]1CCN(C(=O)Cc2cccc(F)c2)[C@H]1Cc1cccnc1.O=C(O)C(F)(F)F`: the “Percent Effect” value is -8.358%.
Regarding `COc1ccc(N2CCN(C(=O)COc3c(C)occc3=O)CC2)cc1`, the “Percent Effect” value stood at 55.27%.
With `c1cncc(-c2nc3c(c(NCC4(c5ccncc5)CC4)n2)CCC3)c1` the figure was 21.3%.
With `COCCNC(=O)c1sc2ccccc2c1C1CCC(CN)CC1.Cl` (stereo unspecified), the “Percent Effect” value was -3.556%.
`CCOC1COC2(CCN(c3ccccn3)CC2)C1.O=C(O)C(F)(F)F` (stereo unspecified): the “Percent Effect” value was determined as 3.904%.
In the case of `NC(=O)C1CCN(C(=O)CCSCc2ccc(Cl)c(Cl)c2)CC1`, the “Percent Effect” value came to 42.57%.
With `NC(=O)c1ccc(C2CCCN2C(=O)CCc2nc3ccccc3s2)s1` (stereo unspecified), the “Percent Effect” value is on record as -11.96%.
On to `CCCN1CCN(C(=O)Nc2ccccc2Cl)[C@H]2CS(=O)(=O)C[C@H]21`, for which the “Percent Effect” value was determined as 2.165%.
Turning to `CCn1ccc(NS(=O)(=O)c2cccc(COC)c2)n1`, the “Percent Effect” value turned out to be -1.872%.
For `NS(=O)(=O)c1cccnc1NCc1ccco1` the value was 9.166%; for `O=C(NCCNc1ncccn1)C1CCN(C(=O)NC2CC2)CC1`, -5.946%.
As for `CC1N(c2cnn(C)c2)C(=O)COC12CCN(Cc1ccco1)CC2.O=C(O)C(F)(F)F` (stereo unspecified), the “Percent Effect” value is 2.626%.
`COc1ccc(-c2cc(C3CCCCCN3S(=O)(=O)N(C)C)on2)cc1` (stereo unspecified): the “Percent Effect” value is on record as 15.93%.
As for `Cc1ccc(OCCN2CCC(c3nc(C)n4c(C)csc34)CC2)cc1`, the “Percent Effect” value stood at 54.47%.
Regarding `CCOc1ccccc1N1CCN(C(=O)NCc2cc[nH]n2)CC1`, the “Percent Effect” value was found to be -20.55%.
For `CCc1nc2ccccc2c(=O)n1CC1(O)CCN(C(=O)COC)CC1.Cl` the value was 10.94%.
Take `CCOc1cccc(NC(=O)c2cc(C)on2)n1`: the “Percent Effect” value is recorded as 7.843%.
With `CN1CC(=O)N(c2ccsc2)CC12CCN(S(=O)(=O)c1ccccc1)C2.O=C(O)C(F)(F)F` (stereo unspecified) the figure was 4.283%; with `CNc1cc(N2CCCC2CNCc2ccc(C)o2)ncn1` (stereo unspecified), -46.19%.
With `O=C(NCCCOCC1CCCO1)c1cccnc1N1CCCC1` (stereo unspecified), the “Percent Effect” value was 105.2%.
